The target of test [1] is Sphingosine kinase 1 (Homo sapiens) (UniProt Q9NYA1). The conditions noted are these: at 1 µM.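 Also: mean SPHK1 inhibition value reported from the GSK PKIS kinase panel screen.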
In test [2] the target is T1, Sphingosine kinase 2 (Homo sapiens) (UniProt Q9NRA0).
T1 sequence (whole entry): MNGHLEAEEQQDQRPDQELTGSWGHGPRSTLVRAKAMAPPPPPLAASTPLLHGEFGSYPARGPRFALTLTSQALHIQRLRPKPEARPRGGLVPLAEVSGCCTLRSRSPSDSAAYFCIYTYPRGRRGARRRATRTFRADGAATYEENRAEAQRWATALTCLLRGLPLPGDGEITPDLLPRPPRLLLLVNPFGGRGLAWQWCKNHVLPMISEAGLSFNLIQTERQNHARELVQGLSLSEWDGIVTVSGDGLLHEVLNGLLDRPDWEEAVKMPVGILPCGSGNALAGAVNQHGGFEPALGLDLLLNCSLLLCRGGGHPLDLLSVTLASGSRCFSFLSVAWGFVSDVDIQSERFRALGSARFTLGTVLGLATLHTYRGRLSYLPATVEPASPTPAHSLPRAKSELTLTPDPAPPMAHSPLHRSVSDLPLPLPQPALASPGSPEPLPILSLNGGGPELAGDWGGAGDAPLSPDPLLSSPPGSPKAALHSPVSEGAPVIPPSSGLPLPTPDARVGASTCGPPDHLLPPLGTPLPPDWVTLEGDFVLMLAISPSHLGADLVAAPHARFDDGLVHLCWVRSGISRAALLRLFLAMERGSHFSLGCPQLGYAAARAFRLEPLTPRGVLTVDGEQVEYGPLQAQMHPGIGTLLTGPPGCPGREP
Conditions: at 0.1 µM.

Test [3] has as its target T1, Sphingosine kinase 2 (Homo sapiens). Conditions: at 1 µM.
Test [4] deals with Casein kinase II subunit alpha (Homo sapiens) (UniProt P68400). Conditions: at 0.1 µM.
Test [5] shares this target. The conditions noted are these: at 1 µM.
Test [6] deals with T2, Inhibitor of nuclear factor kappa-B kinase subunit alpha (Homo sapiens) (UniProt O15111).
T2 sequence (whole entry): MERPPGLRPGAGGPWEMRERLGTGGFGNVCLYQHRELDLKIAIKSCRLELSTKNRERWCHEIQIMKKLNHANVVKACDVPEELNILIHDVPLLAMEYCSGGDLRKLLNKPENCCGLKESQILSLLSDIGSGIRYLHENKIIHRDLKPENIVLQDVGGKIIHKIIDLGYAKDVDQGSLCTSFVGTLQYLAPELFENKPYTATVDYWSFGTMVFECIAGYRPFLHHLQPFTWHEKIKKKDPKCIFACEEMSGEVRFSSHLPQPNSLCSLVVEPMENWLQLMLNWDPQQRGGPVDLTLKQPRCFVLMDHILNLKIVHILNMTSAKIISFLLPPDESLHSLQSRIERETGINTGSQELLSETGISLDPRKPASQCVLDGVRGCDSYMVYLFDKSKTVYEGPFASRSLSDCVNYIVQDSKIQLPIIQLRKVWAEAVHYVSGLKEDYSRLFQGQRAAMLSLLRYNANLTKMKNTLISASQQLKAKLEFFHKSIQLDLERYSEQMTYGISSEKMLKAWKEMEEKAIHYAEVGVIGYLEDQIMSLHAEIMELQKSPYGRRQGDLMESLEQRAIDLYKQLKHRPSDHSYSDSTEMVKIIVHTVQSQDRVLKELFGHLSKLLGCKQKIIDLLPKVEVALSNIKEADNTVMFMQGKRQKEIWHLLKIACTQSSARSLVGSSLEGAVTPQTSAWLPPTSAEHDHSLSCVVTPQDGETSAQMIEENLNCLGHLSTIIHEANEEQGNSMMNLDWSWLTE
Conditions: at 0.1 µM.

The target in test [7] is T2, Inhibitor of nuclear factor kappa-B kinase subunit alpha (Homo sapiens). Conditions: at 1 µM.
Test [8] addresses T3, Inhibitor of nuclear factor kappa-B kinase subunit beta (Homo sapiens) (UniProt O14920).
T3 sequence (whole entry): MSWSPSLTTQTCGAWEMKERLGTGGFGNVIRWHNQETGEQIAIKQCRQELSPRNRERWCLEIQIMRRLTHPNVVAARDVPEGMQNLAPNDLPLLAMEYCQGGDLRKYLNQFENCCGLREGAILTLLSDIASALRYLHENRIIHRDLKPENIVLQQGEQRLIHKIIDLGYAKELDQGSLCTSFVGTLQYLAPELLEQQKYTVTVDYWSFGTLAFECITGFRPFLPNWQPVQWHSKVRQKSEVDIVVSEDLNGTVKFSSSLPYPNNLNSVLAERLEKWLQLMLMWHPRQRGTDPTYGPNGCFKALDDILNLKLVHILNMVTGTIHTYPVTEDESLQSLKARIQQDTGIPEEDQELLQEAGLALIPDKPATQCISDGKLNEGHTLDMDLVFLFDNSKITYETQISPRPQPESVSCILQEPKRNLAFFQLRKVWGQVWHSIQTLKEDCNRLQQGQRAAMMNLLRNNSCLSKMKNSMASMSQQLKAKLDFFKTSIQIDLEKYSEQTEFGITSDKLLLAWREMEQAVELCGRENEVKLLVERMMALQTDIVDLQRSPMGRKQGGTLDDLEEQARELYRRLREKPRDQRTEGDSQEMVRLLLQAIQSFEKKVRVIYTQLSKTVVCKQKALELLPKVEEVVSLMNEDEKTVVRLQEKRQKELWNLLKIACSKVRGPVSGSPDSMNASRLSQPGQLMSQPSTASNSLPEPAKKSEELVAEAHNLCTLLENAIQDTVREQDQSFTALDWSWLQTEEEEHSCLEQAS
Conditions: at 0.1 µM.

Test [9] concerns the target T3, Inhibitor of nuclear factor kappa-B kinase subunit beta (Homo sapiens). Conditions: at 1 µM.
Test [10] has as its target T4, Inhibitor of nuclear factor kappa-B kinase subunit epsilon (Homo sapiens) (UniProt Q14164).
T4 sequence (whole entry): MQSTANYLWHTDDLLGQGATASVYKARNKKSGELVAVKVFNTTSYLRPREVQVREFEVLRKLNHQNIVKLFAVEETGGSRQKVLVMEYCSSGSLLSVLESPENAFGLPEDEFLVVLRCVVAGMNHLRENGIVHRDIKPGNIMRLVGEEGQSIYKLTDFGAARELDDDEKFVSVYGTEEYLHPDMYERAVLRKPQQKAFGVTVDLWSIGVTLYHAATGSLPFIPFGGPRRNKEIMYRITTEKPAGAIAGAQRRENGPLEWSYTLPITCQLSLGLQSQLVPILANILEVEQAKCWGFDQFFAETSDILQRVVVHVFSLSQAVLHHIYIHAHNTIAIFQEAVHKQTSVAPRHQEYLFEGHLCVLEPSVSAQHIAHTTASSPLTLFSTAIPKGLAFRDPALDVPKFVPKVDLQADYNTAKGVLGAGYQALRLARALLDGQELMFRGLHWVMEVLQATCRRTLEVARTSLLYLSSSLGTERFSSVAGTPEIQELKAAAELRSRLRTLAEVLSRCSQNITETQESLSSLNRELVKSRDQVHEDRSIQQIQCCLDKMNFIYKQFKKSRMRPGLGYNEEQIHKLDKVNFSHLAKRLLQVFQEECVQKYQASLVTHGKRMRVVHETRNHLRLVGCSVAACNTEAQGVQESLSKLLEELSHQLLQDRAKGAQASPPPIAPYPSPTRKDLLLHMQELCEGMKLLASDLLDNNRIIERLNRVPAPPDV
The conditions noted are these: at 0.1 µM.

The target in test [11] is T4, Inhibitor of nuclear factor kappa-B kinase subunit epsilon (Homo sapiens). Conditions: at 1 µM.
The target of test [12] is T5, Serine/threonine-protein kinase Nek1 (Homo sapiens) (UniProt Q96PY6).
T5 sequence (whole entry): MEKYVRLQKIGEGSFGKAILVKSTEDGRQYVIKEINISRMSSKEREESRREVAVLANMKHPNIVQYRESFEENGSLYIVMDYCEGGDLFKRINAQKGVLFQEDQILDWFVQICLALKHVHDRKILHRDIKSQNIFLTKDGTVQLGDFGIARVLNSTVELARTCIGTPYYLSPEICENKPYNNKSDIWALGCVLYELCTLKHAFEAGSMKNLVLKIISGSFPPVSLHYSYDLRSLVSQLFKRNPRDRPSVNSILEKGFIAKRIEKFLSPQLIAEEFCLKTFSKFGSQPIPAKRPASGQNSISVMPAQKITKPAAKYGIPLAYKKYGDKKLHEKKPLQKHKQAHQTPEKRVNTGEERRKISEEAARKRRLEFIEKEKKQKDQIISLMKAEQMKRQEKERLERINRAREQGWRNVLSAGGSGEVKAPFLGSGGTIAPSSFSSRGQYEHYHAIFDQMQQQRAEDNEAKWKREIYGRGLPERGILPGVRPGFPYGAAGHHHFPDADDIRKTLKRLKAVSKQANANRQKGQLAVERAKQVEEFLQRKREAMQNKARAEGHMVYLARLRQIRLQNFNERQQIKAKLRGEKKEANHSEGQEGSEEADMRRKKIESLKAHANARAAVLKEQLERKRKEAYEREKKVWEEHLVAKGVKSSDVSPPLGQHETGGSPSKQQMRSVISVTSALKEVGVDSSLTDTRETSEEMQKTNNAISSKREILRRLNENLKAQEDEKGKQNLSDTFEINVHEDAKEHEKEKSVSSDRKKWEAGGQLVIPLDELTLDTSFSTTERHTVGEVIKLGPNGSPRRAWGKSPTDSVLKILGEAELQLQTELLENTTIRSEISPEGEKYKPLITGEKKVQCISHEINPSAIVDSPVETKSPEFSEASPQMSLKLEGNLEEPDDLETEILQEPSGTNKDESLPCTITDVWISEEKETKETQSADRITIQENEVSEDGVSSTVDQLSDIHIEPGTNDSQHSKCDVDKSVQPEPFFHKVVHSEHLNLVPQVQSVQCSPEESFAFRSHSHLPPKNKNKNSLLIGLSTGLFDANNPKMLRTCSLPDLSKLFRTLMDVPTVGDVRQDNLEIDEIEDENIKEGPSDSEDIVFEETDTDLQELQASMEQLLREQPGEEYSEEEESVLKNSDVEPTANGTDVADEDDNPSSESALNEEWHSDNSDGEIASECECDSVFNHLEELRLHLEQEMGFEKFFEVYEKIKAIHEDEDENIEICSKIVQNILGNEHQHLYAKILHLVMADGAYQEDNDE
The conditions noted are these: at 0.1 µM.

The target in test [13] is T5, Serine/threonine-protein kinase Nek1 (Homo sapiens). The conditions noted are these: at 1 µM.
Test [14] addresses T6, Serine/threonine-protein kinase Nek2 (Homo sapiens) (UniProt P51955).
T6 sequence (whole entry): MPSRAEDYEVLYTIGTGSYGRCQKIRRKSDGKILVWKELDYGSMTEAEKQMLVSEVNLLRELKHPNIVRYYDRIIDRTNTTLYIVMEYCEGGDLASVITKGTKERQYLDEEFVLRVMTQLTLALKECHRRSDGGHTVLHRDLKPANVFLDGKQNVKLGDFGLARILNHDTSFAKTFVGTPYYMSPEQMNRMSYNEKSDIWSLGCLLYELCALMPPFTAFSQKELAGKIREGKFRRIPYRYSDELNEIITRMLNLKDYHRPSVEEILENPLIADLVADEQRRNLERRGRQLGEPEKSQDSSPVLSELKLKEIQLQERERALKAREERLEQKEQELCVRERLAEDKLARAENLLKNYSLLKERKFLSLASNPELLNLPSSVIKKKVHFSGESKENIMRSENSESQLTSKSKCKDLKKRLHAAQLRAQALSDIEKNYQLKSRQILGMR
The conditions noted are these: at 0.1 µM.

Test [15] concerns the target T6, Serine/threonine-protein kinase Nek2 (Homo sapiens). The conditions noted are these: at 1 µM.
Test [16] addresses Serine/threonine-protein kinase Nek6 (Homo sapiens) (UniProt Q9HC98). Conditions: at 0.1 µM.
Test [17] has the same target. Conditions: at 1 µM.
For test [18], the target named is Serine/threonine-protein kinase Nek7 (Homo sapiens) (UniProt Q8TDX7). The conditions noted are these: at 0.1 µM.
Test [19] shares this target. The conditions noted are these: at 1 µM.
Test [20] concerns the target T7, Serine/threonine-protein kinase Nek9 (Homo sapiens) (UniProt Q8TD19).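 Also: reported value is the mean percent inhibition of NEK9.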
T7 sequence (whole entry): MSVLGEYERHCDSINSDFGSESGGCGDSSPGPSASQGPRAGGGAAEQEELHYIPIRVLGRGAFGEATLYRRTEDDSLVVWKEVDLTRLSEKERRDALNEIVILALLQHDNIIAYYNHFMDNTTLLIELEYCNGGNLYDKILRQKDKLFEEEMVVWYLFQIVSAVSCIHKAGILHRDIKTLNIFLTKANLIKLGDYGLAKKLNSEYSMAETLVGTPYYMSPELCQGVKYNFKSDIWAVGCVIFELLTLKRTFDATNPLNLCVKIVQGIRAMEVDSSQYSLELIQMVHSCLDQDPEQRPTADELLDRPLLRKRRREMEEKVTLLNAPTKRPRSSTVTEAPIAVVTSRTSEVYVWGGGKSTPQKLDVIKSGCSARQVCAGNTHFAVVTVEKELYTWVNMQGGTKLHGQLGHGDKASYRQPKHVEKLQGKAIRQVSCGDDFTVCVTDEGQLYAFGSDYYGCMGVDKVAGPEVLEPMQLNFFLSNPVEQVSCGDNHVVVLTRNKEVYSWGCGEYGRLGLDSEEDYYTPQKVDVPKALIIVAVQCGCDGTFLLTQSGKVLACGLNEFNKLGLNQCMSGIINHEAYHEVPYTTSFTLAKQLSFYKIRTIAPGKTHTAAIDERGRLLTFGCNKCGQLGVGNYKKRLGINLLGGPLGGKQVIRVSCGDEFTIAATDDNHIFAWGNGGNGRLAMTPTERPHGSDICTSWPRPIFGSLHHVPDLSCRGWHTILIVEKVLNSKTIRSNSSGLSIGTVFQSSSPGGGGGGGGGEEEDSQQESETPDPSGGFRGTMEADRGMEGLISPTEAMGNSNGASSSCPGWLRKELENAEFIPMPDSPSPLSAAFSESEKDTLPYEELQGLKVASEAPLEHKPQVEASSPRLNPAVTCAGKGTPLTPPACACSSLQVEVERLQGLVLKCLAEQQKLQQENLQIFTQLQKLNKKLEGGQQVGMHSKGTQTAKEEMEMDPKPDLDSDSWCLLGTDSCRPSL
The conditions noted are these: at 0.1 µM.

Here are results for 1 molecule from ChEMBL document CHEMBL1961873, “Compounds: GSK PKIS; Assays: Nanosyn kinase panel” (2012).

The term inhibition denotes the relative decrease from the control value, in per cent.

Serine/threonine-protein kinase Nek7 (Homo sapiens), sequence (Q8TDX7 whole entry, looked up): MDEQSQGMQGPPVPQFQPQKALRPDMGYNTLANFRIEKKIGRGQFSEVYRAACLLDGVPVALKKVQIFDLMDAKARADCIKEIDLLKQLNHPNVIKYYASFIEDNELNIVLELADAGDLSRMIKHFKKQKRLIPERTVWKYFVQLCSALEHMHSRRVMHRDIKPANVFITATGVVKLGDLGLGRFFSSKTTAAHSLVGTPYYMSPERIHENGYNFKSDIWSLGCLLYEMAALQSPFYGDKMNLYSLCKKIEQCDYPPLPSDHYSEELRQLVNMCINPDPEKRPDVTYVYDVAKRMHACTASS
Casein kinase II subunit alpha (Homo sapiens), sequence (P68400 whole entry, looked up): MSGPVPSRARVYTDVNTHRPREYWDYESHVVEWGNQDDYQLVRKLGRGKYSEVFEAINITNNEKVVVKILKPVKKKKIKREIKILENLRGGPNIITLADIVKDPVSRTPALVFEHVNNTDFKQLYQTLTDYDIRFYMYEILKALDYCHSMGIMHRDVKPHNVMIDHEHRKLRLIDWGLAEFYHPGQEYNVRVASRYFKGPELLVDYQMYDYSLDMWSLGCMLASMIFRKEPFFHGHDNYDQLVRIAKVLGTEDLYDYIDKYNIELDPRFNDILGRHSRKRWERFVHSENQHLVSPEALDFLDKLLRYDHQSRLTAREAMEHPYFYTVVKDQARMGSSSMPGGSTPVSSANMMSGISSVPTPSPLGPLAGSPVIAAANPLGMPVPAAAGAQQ
Serine/threonine-protein kinase Nek6 (Homo sapiens), sequence (Q9HC98 whole entry): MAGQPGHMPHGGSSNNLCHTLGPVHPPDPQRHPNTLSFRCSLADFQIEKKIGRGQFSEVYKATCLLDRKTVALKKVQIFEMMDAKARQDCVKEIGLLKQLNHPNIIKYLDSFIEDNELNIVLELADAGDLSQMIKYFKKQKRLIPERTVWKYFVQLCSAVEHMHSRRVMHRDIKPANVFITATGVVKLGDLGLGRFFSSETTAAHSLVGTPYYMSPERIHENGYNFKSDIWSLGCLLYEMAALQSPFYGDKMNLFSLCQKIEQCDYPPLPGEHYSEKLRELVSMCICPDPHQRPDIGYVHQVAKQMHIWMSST
Sphingosine kinase 1 (Homo sapiens), sequence (Q9NYA1 whole entry): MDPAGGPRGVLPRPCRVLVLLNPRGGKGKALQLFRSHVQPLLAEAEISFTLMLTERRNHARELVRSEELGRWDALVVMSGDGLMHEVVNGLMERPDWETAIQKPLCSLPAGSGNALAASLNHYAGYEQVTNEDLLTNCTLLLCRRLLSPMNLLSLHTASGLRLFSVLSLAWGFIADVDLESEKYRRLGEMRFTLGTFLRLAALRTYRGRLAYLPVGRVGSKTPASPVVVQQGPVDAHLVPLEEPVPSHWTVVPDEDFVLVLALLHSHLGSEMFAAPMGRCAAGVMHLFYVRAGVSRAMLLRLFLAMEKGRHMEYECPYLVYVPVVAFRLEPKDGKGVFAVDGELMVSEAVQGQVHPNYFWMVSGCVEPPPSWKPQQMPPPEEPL

Turning to `COc1cc(Nc2ncc(-c3ccccc3)o2)cc(OC)c1`, the inhibition is 2.45% in [1]; -0.24% in test [2]; -0.57% in test [3]; 3.79% in test [4]; 3.91% in test [5]; 2.7% in test [6]. Besides, the inhibition in [7] came to 4.19%; in [8], 4.63%; in test [9], 7.8%; in [10], 12.6%; in test [11], 10.9%; in [12] it was 1.83%. The inhibition in [13] amounted to 4.11%; in test [14] it was 5.36%; in test [15], 5.95%; in test [16], 3.13%; in [17], 1.56%; in test [18] it was 3.14%. Moreover, the inhibition in [19] came to 5.01%; in [20] it was 10.4%.
